ELG1 repair inh – inhibitors of ELG1-dependent DNA repair in HEK293T cells; HEK293T ELG1-luciferase reporter, luminescence, 16 h; DNA damage induced by 5-fluorouridine; Potency, µM (highest dose often 46.1 µM), for the others: at the top dose activity change, negative = inhibition, actives largely listed as inhibitors; hit rate 2.3% among 330,000; further: on the % scale 0 is the no-effect control and ±100 the full control effect; nearly all actives have a fitted effect of over 55% in size
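In this reporter screen, reduction of luminescence relative to DMSO vehicle indicated activity. Compounds and 5-fluorouridine were added together to 2,000 cells per well, incubated for 16 hr at 37 °C, then developed with ONE-Glo.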
KB-V1 MDR tox – kills drug-selected multidrug resistant KB-V1 cells. KB-V1 MDR cells viability, CellTiter-Glo, 72 h. Potency, µM (titrated, usually from 46.1 µM), most hits filed as cytotoxic. AID 1347076. hit rate 3.4% among 400,000; further: on the % scale 0 is the no-effect control and ±100 the full control effect; nearly all actives have a fitted effect of over 60% in size
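Cytotoxicity toward P-gp-expressing KB-V1 cells was determined as loss of CellTiter-Glo luminescence after 72 h at 37 degrees C. Compounds were tested in quantitative HTS format across a concentration range, with curves fitted to normalized data.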
SW480 rereplic – inducers of DNA re-replication in SW480 colon cancer cells; SW480 DNA re-replication, Hoechst DNA content imaging, 48 h; Potency, µM (top dose mostly 46.1 µM), for the others: top-dose re-replication activation, hits mostly activators; hit rate 1.8% among 340,000; further: % of control where 0% means no effect; nearly all actives have a fitted effect of over 55% in size
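250 cells/well; 23 nL cpd via pin tool; 48 hr, 37 C, 5% CO2; Hoechst 40 min; imager read of total nuclear intensity, ex 405/em 500-530 nm.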
KB-3-1 cytotox – kills parental KB-3-1 adenocarcinoma cells | KB-3-1 viability, CellTiter-Glo ATP luminescence, 72 h | Potency, µM (top dose mostly 46.1 µM), hits mostly cytotoxic | hit rate 1.4% among 400,000 | AID 1347075; further: on the % scale 0 is the no-effect control and ±100 the full control effect; nearly all actives have a fitted effect of over 60% in size
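Using CellTiter-Glo luminescence, growth of non-resistant KB-3-1 adenocarcinoma cells is assessed 72 h after pin-tool compound addition at 37 °C. Normalized responses across the concentration series yield fitted curves.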
MCF10A rereplic – induces DNA re-replication in MCF 10a normal breast cells; MCF 10A DNA re-replication, Hoechst nuclear intensity, 48 h; hit rate 2.9% among 350,000; Potency, µM (doses to about 46.1 µM), for the others: at the highest dose activity, positive = re-replication, usual class: activators; further: % of control where 0% means no effect; nearly all actives have a fitted effect of over 50% in size
An asterisk follows results filed as active; i = inactive; ? = inconclusive; nt = no result given; ! = not active in a repeat; [ ] = dose if it differs, or a comment. In the library only some 8.1% were active in any assay of this set; here they are far more common. The call rests on the fitted dose curve; in most records, active means well fitted curve in the direction sought with a large enough effect; inconclusive means small, poorly fitted or top-dose-only effect, or another doubt; inactive means no such curve, though single readings can be large; an effect the other way counts as inactive or inconclusive. Potency means the concentration at half of the fitted maximal effect.

SMILES	ELG1 repair inh	KB-V1 MDR tox	SW480 rereplic	KB-3-1 cytotox	MCF10A rereplic
NC(N)=N/N=C/c1ccc(N2CCOCC2)cc1	-14%	i	6.5µM*	?	?
COc1cc([C@@H]2c3cc4c(cc3[C@H](OC(C)=O)[C@H]3COC(=O)[C@@H]23)OCO4)cc(OC)c1OC	nt	?	nt	0.65µM*	nt
COc1ccccc1OCCNC(=O)c1cc(=O)[nH]c2ccccc12	?	i	-2%	i	0%
CN1CCN(c2cccc3c2C(=O)c2ccccc2C3=O)CC1	?	18µM*	-2%	?	-1%
C=C1C(=O)O[C@H]2C[C@@H](C)[C@@H]3C=CC(=O)[C@@]3(C)C[C@H]12	?	?	?	?	2.9µM*
O=C(Nc1ccc(F)cc1)OC1CN2CCC1CC2 (stereo not given)	?	i	11%	i	8.2µM*
C=CCn1c(O)c(C(CC)=NCCCO)c(=O)[nH]c1=O	?	i	-9%	i	16%
Clc1ccc(C(c2ccc(Cl)cc2)n2cc[n+](CC(OCc3ccc(Cl)cc3Cl)c3ccc(Cl)cc3Cl)c2)cc1 (stereo not given)	?	?	-27%	?	5.2µM*
CCOC(=O)[C@]12Cc3cc(Cl)ccc3[C@H]1N(Cc1ccccc1)C(=O)c1ccccc12	nt	23µM*!	2%[9.22 µM]	?	-49%
Cc1ccc(C2=NC(C)(C)N3C2C3c2ccc([N+](=O)[O-])cc2)cc1 (stereo not given)	1%	18µM*	3%	?	-1%
CCCCN1C(=O)NC(=O)C2(Cc3c(nc4c(C)cccn4c3=O)N3CCc4ccccc4C32)C1=O (stereo not given)	21µM*	15µM*	?	i	?
O=C(c1ccccc1F)N1CCN(Cc2nc3sc4c(c3c(=O)[nH]2)CCCC4)CC1	16µM*	?	4%	i	10%
O=C(Nc1ccc(C(F)(F)F)cc1)OC1CN2CCC1CC2 (stereo not given)	?	i	23%	i	?
COc1ccc2c(c1)CCCC2=O	nt	i	4%	i	-41%
COc1cc2c(c(OC)c1OC)-c1ccc(OC)c(=O)cc1C(NC(C)=O)CC2 (stereo not given)	?	i	?	0.0073µM*	?
COC(=O)C1=C(c2cc3ccccc3o2)C[C@@H]2CC[C@H]1N2C(=O)NCCNC(C)=O	nt	i	6%	i	-7%
O=C(c1cc(-c2ccc(Cl)cc2)n(-c2ccc(Cl)cc2Cl)n1)N1CCOCC1	?	i	1%	i	?
CC(N)Cc1cn(Cc2ccccc2)c2ccccc12 (stereo not given)	4%	?	?	23µM*	?
Cc1[nH]c2ccccc2c1C(=O)CN1CC=C(c2ccccc2)CC1	-2%	i	?	?	18µM*
Cc1ccc2c(Cl)cc(Cl)c(O)c2n1	nt	i	10µM*	i	21µM*
COCCNC(=O)CN1C(=O)C(C)N=C(c2ccccc2)c2cc(Cl)ccc21 (stereo not given)	17%	i	0%	i	-17%
Cc1ccccc1-[n+]1c(-c2ccccc2)cc(-c2ccccc2)cc1-c1ccccc1	?	i	2.3µM*	6.5µM*	17%
COC(=O)C1=C(c2ccc(F)cc2OCc2ccccc2)C[C@@H]2CC[C@H]1N2C(=O)N1CCC(O)(c2ccc(Cl)cc2)CC1	?	?	26%	?	-35%
CCCCCN1C(=O)c2cc(OC)ccc2[C@@]2(C(=O)OCC)Cc3cc(OC)ccc3[C@@H]12	nt	23µM*	nt	5.8µM*	nt
COc1ccc2c(c1)C(NC(C)=O)CCc1cc(OC)c(OC)c(OC)c1-2 (stereo not given)	nt	0.37µM*	0.058µM*	0.15µM*	?
SMILES	ELG1 repair inh	KB-V1 MDR tox	SW480 rereplic	KB-3-1 cytotox	MCF10A rereplic
O=c1c2ccccc2nc(/C=C/c2ccc3c(c2)OCO3)n1-c1ccccc1	?	?	?	i	?
CN1CC(C(=O)c2ccccc2)C(c2ccccc2)C1 (stereo not given)	26%	i	10%	i	-10%
CCOC(=O)[C@]12Cc3ccccc3[C@H]1N(Cc1ccccc1)C(=O)c1cc(F)c(F)cc12	nt	10µM*	nt	23µM*	nt
COC(=O)C1=C(c2ccccc2OCc2ccccc2)C[C@@H]2CC[C@H]1N2C(=O)NCCOc1ccccc1Cl	?	i	28%	?	?
c1cncc(CNC2CCCCC2)c1	-2%	?	-4%	i	1%
ClC(Cl)Cl	nt	nt	0%	nt	3%
C=C1C(=O)O[C@H]2[C@H]1[C@H](OC(=O)CC(=O)O[C@@H]1C[C@@H](C)[C@@H]3C=CC(=O)[C@@]3(C)[C@H]3OC(=O)C(=C)[C@H]13)C[C@@H](C)[C@H]1C=CC(=O)[C@]12C	?	i	2%	i	2.3µM*
Cn1cc[n+](C)c1P(=S)(c1ccccc1)c1ccccc1	-14%	i	2%	i	-7%
C=CCn1c(O)c(C(C)=NC2CCN(Cc3ccccc3)CC2)c(=O)[nH]c1=O	-4%	?	-20%	i	1%
COc1cc([C@@H]2c3cc4c(c(O)c3C[C@H]3COC(=O)[C@@H]32)OCO4)cc(OC)c1OC	nt	4.1µM*	nt	0.52µM*	nt
CN1C(=O)NC(=O)/C(=C\C=C\c2ccccc2[N+](=O)[O-])C1=O	?	i	15µM*	?	?
COc1cccc(OP(=O)(Nc2ccccc2)Oc2cccc(OC)c2)c1	?	i	3%	i	?
CCN(c1ccc(C)cc1C)S(=O)(=O)c1nnc(NC(=O)c2ccco2)s1	5%	i	?	i	21µM*
N=Cc1c(O)n(-c2ccc(C34CC5CC(CC(C5)C3)C4)cc2)c(=O)[nH]c1=O	?	i	3.3µM*	i	5%
CCOC(=O)c1cnc(SCc2ccc(Cl)c(Cl)c2)nc1N1CC1	nt	8.2µM*	4.1µM*	i	13µM*
CCCOC(=O)c1ccc(-[n+]2c(-c3ccccc3)cc(-c3ccccc3)cc2-c2ccccc2)cc1	-25%	i	17%	16µM*	?

Screening results as filed in PubChem.
